Measured values reported in the supplement of paper PMC10338343.
± gives the standard deviation.

What follows are sequences tested on MILI (PIWIL2) piRISC loaded with piRNA #1 (26 nt) (assay: pre-steady-state target cleavage rate (min^-1); guide: piRNA #1 5'p-UGAGGUAGUAGGUUGUAUAGUAUCCA; MIWI and MILI are mouse PIWI proteins and EfPiwi is from a freshwater sponge; tags in brackets are library labels; higher = faster piRNA-guided slicing of the target). Details: auxiliary factor: 500 nM mouse GTSF1.
In short: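 Using HEPES–potassium acetate buffer at 33 °C, 1 nM active affinity-purified piRISC with a single synthetic guide was mixed with 0.1 nM transcribed, DNA-blocked target RNA library for 0–8 or 0–960 min, with or without 500 nM GTSF1 partner protein. Uncleaved targets were sequenced and normalised to depth and to weakly complementary targets, and three trials were pooled with k3 capped at 0.0001 min^-1. A burst-and-steady-state fit gave the pre-steady-state cleavage rate.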
In the case of GGAGACCUAUGAAGACAACCUACUACCUCA, the “pre-steady-state target cleavage rate” value is reported as 0.00824 ± 0.0032.
GGAGACCUAUGAUAUGAACGAACUACCUCA was tested, and the “pre-steady-state target cleavage rate” value was less than 0.0001.
For GGAGACCAUACAAUACAACCUACUAGCUCA, the “pre-steady-state target cleavage rate” value was 0.181 ± 0.029.
For GGAGACCUUAGUAUACAACCUACAACCUCA, the “pre-steady-state target cleavage rate” value was 0.0865 ± 0.013.
For GGAGACCUAUGUAUACUACCUACUAGCUCA, the “pre-steady-state target cleavage rate” value was 0.0108 ± 0.0031.
With GGAGACCUUACAAUAGAACCUACUACCUCA the “pre-steady-state target cleavage rate” value was 0.0823 ± 0.01.
GGAGACGAUACUAUACAACAUACUACCUCA was tested, and the “pre-steady-state target cleavage rate” value was 0.0988 ± 0.0095.
GGAGACCUAUGUAUACUACGUACUACCUCA was tested, and the “pre-steady-state target cleavage rate” value was 0.00798 ± 0.0023.
GGAGACCUAUGAUAUCUACCUACUACCUGA was tested, and the “pre-steady-state target cleavage rate” value was less than 0.0001.
With GGAGACCUAACUAUGACAACCUACUACCUCA the “pre-steady-state target cleavage rate” value was 0.0415 ± 0.0097.
With GGAGACCUAACUAUACUACCUACUACCUGA the “pre-steady-state target cleavage rate” value was 0.0917 ± 0.025.
In the case of GGAGACCUUACAAUACAACCUACUACCUGA, the “pre-steady-state target cleavage rate” value is reported as 0.0872 ± 0.013.
For GGAGACCUAACUAUUCAACGUACUACCUCA, the “pre-steady-state target cleavage rate” value was 0.0113 ± 0.0053.
With GGAGACCUAUCUAUACUAGCUACUACCUCA the “pre-steady-state target cleavage rate” value was 0.0865 ± 0.011.
For GGAGACGAUACUAUUGAACCUACUACCUCA, the “pre-steady-state target cleavage rate” value was 0.157 ± 0.016.
GGAGACCUAUGAAUACAACCUAGUACCUGA was tested, and the “pre-steady-state target cleavage rate” value was less than 0.0001.
In the case of GGAGACCUAUGAUAUCAACUUACUACCUCA, the “pre-steady-state target cleavage rate” value is reported as 0.00319 ± 0.0027.
With GGAGACCUAUCUAUAGAUCCUACUACCUCA the “pre-steady-state target cleavage rate” value was 0.144 ± 0.017.
GGAGACCUUACUAUUCAACCUACUAGCUCA was tested, and the “pre-steady-state target cleavage rate” value was 0.0771 ± 0.014.
For GGAGACCUAUGAUAACAACCUCCUACCUCA, the “pre-steady-state target cleavage rate” value was 0.00522 ± 0.0021.
For GGAGACCUAUGAAUACAACUUACUACCUCA, the “pre-steady-state target cleavage rate” value was 0.00939 ± 0.003.
GGAGACCUAUGUAAACAACCUACUACCUCA was tested, and the “pre-steady-state target cleavage rate” value was 0.0131 ± 0.0032.
For GGAGACCUUACUAUUCAACCUUCUACCUCA, the “pre-steady-state target cleavage rate” value was 0.00471 ± 0.0024.
With GGAGAGGAUUCUAUACAACCUACUACGUCA the “pre-steady-state target cleavage rate” value was 0.0519 ± 0.0081.
GGAGACCUAACUAUACAACGUACUACCUGA was tested, and the “pre-steady-state target cleavage rate” value was 0.00576 ± 0.0041.
With GGAGACCUAUGAAUACAAUCUACUACCUCA the “pre-steady-state target cleavage rate” value was 0.00544 ± 0.0022.
For GGAGACCUAUCUAUACAACCGUACUACCUCA, the “pre-steady-state target cleavage rate” value was 0.00775 ± 0.0032.
GGAGACCUAUCUAUAGAACCUACAACCUCA was tested, and the “pre-steady-state target cleavage rate” value was 0.00275 ± 0.0025.
In the case of GGAGACCUAUCAAUACAACCUUCUACCUCA, the “pre-steady-state target cleavage rate” value is reported as 0.00474 ± 0.0027.
GGAGACCUAUCAAUACAACCUACUUCCUCA was tested, and the “pre-steady-state target cleavage rate” value was 0.0355 ± 0.0087.
GGAGAGGAUACUAUAGAACCUACUUCCUCA was tested, and the “pre-steady-state target cleavage rate” value was 0.00501 ± 0.0029.
For GGAGACCUAUGAUUACAUCCAACUACCUCA, the “pre-steady-state target cleavage rate” value was 0.00328 ± 0.003.
In the case of GGAGACCUAUGUAAACAACCUACUACCACA, the “pre-steady-state target cleavage rate” value is reported as 0.00967 ± 0.0036.
For “GGAGACCUAUGAUAUGUUCCUACUACCUCG [g2:g12:cont:t1G]”, the “pre-steady-state target cleavage rate” value was less than 0.0001.
In the case of GGAGACCAUACAAUACAACCUAGUACCUCA, the “pre-steady-state target cleavage rate” value is reported as 0.0587 ± 0.011.
GGAGACCAUACUAUACUAGCUACUACCUCA was tested, and the “pre-steady-state target cleavage rate” value was 0.182 ± 0.018.
For GGAGACCUUACUUUUCAACCUACUACCUCA, the “pre-steady-state target cleavage rate” value was 0.0874 ± 0.01.
With GGAGACCUAUCUAUUGAACCUACUACCUCA the “pre-steady-state target cleavage rate” value was 0.0631 ± 0.011.
For GGAGACCUAUGAUAAAACCUACUACCUCA, the “pre-steady-state target cleavage rate” value was 0.00798 ± 0.0023.
In the case of GGAGACCUAUCUAUACAACCUACUACGUGA, the “pre-steady-state target cleavage rate” value is reported as 0.0608 ± 0.013.
